Common to all, as to design: scale not given: direction of the effect not stated beside the values
The target of experiment [1] is Protein translocase subunit SecA (Escherichia coli (strain K12)) (UniProt P10408). Briefly: Assay to Identify E. coli SecA ATPase Inhibitors. Format: functional. The settings on record: 30 µM.
Experiment [2] addresses T1, Ubiquitin-activating enzyme e1, putative (Leishmania donovani (strain BPK282A1)) (UniProt E9BSI1).
T1 sequence (whole entry): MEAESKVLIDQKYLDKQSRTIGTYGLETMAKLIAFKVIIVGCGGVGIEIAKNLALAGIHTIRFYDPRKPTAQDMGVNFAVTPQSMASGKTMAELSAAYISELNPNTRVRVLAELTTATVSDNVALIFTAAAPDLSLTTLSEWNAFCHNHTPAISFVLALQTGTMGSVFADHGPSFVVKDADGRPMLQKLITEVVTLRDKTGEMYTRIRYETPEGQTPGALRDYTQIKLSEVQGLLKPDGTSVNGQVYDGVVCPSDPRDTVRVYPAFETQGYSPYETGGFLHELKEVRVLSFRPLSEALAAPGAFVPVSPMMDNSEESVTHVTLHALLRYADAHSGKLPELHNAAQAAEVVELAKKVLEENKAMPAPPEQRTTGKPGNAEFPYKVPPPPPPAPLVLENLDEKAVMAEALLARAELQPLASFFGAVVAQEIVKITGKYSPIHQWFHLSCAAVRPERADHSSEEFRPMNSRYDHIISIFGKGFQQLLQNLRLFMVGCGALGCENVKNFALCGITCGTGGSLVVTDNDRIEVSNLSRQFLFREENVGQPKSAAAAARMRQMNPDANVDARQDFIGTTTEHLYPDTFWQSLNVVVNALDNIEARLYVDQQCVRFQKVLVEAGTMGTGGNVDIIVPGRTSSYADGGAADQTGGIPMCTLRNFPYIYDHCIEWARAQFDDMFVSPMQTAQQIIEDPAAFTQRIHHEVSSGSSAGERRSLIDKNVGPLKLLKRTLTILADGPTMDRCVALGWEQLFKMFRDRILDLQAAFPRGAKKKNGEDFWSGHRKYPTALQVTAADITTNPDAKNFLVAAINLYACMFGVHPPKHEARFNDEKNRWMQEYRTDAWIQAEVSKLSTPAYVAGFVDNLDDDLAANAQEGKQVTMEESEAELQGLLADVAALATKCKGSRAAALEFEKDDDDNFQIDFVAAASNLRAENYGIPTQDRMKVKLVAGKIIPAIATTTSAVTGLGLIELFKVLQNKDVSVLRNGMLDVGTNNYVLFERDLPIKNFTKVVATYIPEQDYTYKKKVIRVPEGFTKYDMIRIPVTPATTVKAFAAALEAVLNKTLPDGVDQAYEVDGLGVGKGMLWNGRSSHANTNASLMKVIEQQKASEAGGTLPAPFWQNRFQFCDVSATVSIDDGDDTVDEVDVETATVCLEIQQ
As to the kind of experiment: Leishmania donovani Ubiquitin Activating Enzyme (LdE1). Format: functional. The settings on record: 30 µM.

Experiment [3] addresses AMP-activated protein kinase, AMPK (Homo sapiens) (UniProt P54646+O43741+P54619+Q9UGJ0+Q9Y478+Q13131+Q9UGI9). Briefly: AMP-dependent Kinase enzyme assay. An in vitro enzyme assay that detects ADP turnover that is directly proportional to AMPK activity. This uses naive AMPK that is activated during the assay with MK-8722. To be noted: 30 µM. Format: functional.
Experiment [4] has as its target Sialic acid-binding Ig-like lectin 9 (Homo sapiens) (UniProt Q9Y336). Briefly: Hs-Siglec9 ALPHAscreen SOP 20170721. To be noted: 10 µM.
In the next experiment the test system is Trypanosoma cruzi. As to the kind of experiment: Trypanosoma cruzi phosphomannomutase and mannose-1-phosphate guanylyltransferase assay. It counts as functional. The settings on record: 10 µM.
The target in experiment [5] is T2, Arginase-2, mitochondrial (Homo sapiens) (UniProt P78540).
T2 sequence (whole entry): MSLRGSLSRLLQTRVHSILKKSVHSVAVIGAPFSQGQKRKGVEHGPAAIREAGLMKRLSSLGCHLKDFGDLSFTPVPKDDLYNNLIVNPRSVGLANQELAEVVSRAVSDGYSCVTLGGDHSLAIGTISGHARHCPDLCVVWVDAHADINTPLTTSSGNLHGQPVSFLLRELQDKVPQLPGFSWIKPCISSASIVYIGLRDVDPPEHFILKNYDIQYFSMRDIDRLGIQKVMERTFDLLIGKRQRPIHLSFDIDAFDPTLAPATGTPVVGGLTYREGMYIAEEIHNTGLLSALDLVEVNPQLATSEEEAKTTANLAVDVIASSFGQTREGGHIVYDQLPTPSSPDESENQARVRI
As to the kind of experiment: in vitro enzyme assay to detect the production of urea directly proportional to the activity of Arginase II. Note: in the data most compounds retested in dose-response had high values. Format: functional. To be noted: 33.3 µM.

For experiment [6], the target named is T3, Proteasome subunit beta (Trypanosoma cruzi) (UniProt O96673).
T3 sequence (whole entry): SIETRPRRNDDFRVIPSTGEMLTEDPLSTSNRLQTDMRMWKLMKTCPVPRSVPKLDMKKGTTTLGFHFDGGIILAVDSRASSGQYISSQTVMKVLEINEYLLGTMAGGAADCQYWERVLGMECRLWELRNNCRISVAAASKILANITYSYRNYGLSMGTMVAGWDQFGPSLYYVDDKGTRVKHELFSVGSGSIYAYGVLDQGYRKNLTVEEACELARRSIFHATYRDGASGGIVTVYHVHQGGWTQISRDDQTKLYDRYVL
Briefly: Trypanosoma cruzi proteasome chymotrypsin-like activity (TcProtChymo) assay. Note: in the data most compounds retested in dose-response had high values. It counts as functional. To be noted: 9.37 µM.

Another experiment is filed under the species Homo sapiens. As to the kind of experiment: To identify inhibition of the IFN signalling (Jak-Stat) pathway via expression of an eGFP reporter gene under the control of an IFN-stimulated response element (ISRE) containing MxA promoter. Format: functional. To be noted: 30 µM.
Experiment [7] has as its target T4, Tyrosyl-tRNA synthetase, putative (Trypanosoma cruzi (strain CL Brener)) (UniProt Q4DSP6).
T4 sequence (whole entry): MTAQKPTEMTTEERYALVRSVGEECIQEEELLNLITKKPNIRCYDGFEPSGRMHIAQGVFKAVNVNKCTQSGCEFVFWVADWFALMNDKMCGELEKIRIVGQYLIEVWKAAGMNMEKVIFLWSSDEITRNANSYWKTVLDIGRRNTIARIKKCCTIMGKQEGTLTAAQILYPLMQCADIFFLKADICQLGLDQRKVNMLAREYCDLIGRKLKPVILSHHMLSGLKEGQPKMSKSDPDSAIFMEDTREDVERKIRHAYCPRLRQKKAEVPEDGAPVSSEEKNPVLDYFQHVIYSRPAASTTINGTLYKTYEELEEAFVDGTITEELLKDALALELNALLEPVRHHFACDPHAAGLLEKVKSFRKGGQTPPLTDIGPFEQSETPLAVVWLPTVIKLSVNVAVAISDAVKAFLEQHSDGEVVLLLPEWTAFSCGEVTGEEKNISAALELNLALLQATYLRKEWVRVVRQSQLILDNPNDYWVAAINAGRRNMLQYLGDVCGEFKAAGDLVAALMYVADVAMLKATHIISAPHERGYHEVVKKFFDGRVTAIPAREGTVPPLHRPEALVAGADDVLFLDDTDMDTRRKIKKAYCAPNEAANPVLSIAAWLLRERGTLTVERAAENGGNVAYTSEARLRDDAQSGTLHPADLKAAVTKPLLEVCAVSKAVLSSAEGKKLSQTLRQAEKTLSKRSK
Briefly: Trypanosoma cruzi tyrosyl tRNA synthetase (TcYRS) _High Tyrosine SOP. Note: in the data most compounds retested in dose-response had high values. It counts as functional. The settings on record: 30 µM.

Experiment [8] concerns the target T4, Tyrosyl-tRNA synthetase, putative (Trypanosoma cruzi (strain CL Brener)). Briefly: Trypanosoma cruzi tyrosyl tRNA synthetase (TcYRS) SOP. Format: functional. The settings on record: 30 µM.
Experiment [9] deals with Chromo domain-containing protein 1 (Saccharomyces cerevisiae (strain ATCC 204508 / S288c) (Baker's yeast)) (UniProt P32657). Briefly: ScCHD-1 Enzyme Inhibition Assay. Note: in the data most compounds retested in dose-response had high values. It counts as functional. The settings on record: 30 µM.

Molecules are shown by their SMILES. For some of these results: Results with a measured potency or affinity are listed apart.

Sequence of Sialic acid-binding Ig-like lectin 9 (Homo sapiens) (Q9Y336 whole entry): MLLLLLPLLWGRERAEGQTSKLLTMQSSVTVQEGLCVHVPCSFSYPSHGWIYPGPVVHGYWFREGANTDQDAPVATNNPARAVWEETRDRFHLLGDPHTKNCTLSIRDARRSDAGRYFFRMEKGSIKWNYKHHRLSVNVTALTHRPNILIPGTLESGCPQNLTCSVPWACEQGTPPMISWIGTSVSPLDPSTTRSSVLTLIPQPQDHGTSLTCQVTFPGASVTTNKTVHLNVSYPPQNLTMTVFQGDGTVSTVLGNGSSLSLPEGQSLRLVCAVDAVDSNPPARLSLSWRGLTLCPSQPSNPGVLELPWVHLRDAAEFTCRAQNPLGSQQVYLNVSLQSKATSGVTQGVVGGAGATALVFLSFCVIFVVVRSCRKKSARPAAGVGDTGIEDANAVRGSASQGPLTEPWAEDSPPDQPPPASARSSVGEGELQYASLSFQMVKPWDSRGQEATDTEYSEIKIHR
Sequence of Chromo domain-containing protein 1 (Saccharomyces cerevisiae (strain ATCC 204508 / S288c) (Baker's yeast)) (P32657 whole entry, the tested form may be a part): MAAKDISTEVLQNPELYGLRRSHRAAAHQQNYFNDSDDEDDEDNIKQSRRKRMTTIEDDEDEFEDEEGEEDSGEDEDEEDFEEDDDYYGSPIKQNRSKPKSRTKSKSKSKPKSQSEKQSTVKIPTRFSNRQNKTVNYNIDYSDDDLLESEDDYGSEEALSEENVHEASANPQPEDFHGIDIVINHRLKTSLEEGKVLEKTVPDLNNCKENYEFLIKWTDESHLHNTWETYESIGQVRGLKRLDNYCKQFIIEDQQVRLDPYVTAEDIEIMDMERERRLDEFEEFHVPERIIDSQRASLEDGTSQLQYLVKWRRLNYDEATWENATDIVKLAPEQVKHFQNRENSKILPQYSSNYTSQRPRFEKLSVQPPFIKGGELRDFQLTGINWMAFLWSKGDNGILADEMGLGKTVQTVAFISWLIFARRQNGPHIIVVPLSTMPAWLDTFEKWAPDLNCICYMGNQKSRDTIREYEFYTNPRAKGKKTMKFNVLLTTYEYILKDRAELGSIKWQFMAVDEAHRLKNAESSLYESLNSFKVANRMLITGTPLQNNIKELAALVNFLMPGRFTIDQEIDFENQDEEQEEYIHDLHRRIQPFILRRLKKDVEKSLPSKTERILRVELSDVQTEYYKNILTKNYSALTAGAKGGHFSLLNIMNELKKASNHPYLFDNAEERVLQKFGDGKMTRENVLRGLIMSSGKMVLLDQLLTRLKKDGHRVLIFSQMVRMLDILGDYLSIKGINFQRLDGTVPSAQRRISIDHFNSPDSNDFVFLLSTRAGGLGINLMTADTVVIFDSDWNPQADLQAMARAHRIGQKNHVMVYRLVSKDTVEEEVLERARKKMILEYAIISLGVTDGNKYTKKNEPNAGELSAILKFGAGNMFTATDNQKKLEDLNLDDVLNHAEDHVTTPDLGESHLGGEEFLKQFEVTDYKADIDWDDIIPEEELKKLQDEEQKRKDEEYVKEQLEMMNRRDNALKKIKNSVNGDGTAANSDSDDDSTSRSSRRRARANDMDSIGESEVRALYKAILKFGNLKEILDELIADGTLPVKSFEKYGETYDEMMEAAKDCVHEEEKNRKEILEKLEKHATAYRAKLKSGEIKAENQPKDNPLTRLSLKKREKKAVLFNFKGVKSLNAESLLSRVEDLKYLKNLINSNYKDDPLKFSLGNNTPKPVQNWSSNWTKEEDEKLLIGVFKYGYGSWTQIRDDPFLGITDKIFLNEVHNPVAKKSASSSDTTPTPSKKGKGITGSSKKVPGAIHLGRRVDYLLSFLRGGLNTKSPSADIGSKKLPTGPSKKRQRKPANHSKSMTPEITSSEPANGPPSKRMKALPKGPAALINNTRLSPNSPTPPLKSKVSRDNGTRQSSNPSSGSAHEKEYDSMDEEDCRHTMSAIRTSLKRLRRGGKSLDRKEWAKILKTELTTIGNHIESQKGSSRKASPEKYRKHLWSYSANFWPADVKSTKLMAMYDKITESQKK
Sequence of Protein translocase subunit SecA (Escherichia coli (strain K12)) (P10408 whole entry): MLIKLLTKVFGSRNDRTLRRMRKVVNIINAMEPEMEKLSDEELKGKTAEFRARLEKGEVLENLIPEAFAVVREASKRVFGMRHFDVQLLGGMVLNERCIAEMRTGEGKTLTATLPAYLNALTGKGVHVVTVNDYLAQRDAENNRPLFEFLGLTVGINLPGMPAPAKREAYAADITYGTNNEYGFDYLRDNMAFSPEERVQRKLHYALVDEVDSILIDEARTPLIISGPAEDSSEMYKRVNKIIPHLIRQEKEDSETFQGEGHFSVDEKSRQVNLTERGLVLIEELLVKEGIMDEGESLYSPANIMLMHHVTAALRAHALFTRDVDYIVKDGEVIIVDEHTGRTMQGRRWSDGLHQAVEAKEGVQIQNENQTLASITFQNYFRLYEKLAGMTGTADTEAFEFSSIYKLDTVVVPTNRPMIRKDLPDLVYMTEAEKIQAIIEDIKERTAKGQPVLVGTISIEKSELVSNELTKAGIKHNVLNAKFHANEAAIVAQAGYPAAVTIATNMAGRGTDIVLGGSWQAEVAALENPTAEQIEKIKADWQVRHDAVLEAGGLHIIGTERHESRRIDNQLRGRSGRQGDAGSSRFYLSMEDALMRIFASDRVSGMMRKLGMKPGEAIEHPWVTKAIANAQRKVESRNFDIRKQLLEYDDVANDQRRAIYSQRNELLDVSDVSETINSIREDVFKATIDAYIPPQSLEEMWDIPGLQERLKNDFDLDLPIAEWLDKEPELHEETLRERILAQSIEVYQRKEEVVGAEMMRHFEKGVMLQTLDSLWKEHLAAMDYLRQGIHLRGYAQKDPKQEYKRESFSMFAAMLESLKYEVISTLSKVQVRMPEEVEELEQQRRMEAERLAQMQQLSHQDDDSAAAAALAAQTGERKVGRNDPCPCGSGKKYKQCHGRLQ

Regarding `Cc1nc(C)n(CC2CCCCN2CCS(C)(=O)=O)n1` (stereo unspecified), the Percent Effect in [1] was -4.31%; in experiment [2], -2.7%; in experiment [3], 0.489%; in experiment [4], 0.818%; in the experiment with Trypanosoma cruzi it was -3.09%; in experiment [5] it was -3.33%. For the same compound, the Percent Effect in experiment [6] was 11.7%; in the experiment listed under Homo sapiens it was 8.2%; in experiment [7], -2.65%; in experiment [8] it was -4.88%; in experiment [9], -3.45%.
With `CC(C)CNC(=O)[C@H]1CCS(=O)(=O)[C@@H]2CN(Cc3cccc(Cl)c3)C[C@H]12`, the Percent Effect is -8.49% in experiment [1]; 0% in experiment [2]; 6.38% in experiment [3]; 3.48% in experiment [4]; -2.15% in the experiment on Trypanosoma cruzi; 0% in experiment [5]. The Percent Effect came to 12.3% in [6]; 12.5% in the experiment filed under Homo sapiens; 3.96% in experiment [7]; 1.22% in experiment [8]; 3.36% in experiment [9].
Regarding `COc1cc(C)c(CN2CCC3(CC2)C(C(=O)O)CC(=O)N3C)cc1C` (stereo unspecified), the Percent Effect in experiment [1] is -0.465%; in experiment [2] it was 16%; in experiment [3], -9.44%; in [4] it was 6.22%; in the experiment with Trypanosoma cruzi, 0.682%; in experiment [5], 6.77%. Also, the Percent Effect in [6] was 10.3%; in the experiment listed under Homo sapiens, 22.7%; in experiment [7], 3.83%; in [8], 18.5%; in [9] it was -3.84%.
In the case of `CCn1cnnc1C1CCN(C(=O)c2cccc3c2ccn3C)CC1`, the Percent Effect in experiment [1] is -5.72%; in experiment [2], 18.2%; in experiment [3], -2.51%; in experiment [4], 0.647%; in the experiment with Trypanosoma cruzi, 3.37%; in experiment [5], -4.63%. Also, the Percent Effect was 7.43% in [6]; -1.75% in the experiment filed under Homo sapiens; 7.77% in [7]; 24.4% in experiment [8]; -13.2% in [9].
In the case of `N#CC1(C(=O)N2CCN(c3nccs3)CC2)CCCCC1`, the Percent Effect in [1] is -1.57%; in [2] it was 13.2%; in experiment [3], 7.71%; in experiment [4], 8.98%; in the experiment on Trypanosoma cruzi it was -2.26%; in experiment [5], 2.68%. Also, the Percent Effect in experiment [6] is 11%; in the experiment filed under Homo sapiens, -3.2%; in [7], 7.35%; in [8], 17.1%; in [9] it was -6.21%.
In the case of `C[C@@H]1CN(C(=O)c2ccsc2)C[C@]12CCN(c1ccsc1)C2=O`, the Percent Effect is -3.14% in experiment [1]; 0% in experiment [2]; 13.8% in experiment [3]; -0.135% in experiment [4]; -3.54% in the experiment on Trypanosoma cruzi; -1.63% in experiment [5]. Besides, the Percent Effect amounted to 2.91% in [6]; 5.8% in the experiment filed under Homo sapiens; 5.32% in experiment [7]; 3.85% in experiment [8]; 0.408% in experiment [9].
On to `Cn1nccc1-c1ccc2nc(C3CCN(CCO)CC3)nn2c1`, for which the Percent Effect in experiment [1] was -3.12%; in experiment [2], 13.3%; in experiment [3], 0.376%; in experiment [4] it was 3.71%; with Trypanosoma cruzi, 1.35%; in experiment [5], -54.7%. The Percent Effect in [6] was 13.5%; in the experiment listed under Homo sapiens, 3.01%; in [7] it was 5.21%; in [8], 22.5%; in experiment [9] it was -7.82%.
`CN(c1ccncn1)C1CC2(CCN(C(=O)c3cccs3)C2)C1` (stereo unspecified): the Percent Effect in experiment [1] was -5.11%; in [2] it was 1.35%; in [3], 1.54%; in [4], 8.09%; in the experiment on Trypanosoma cruzi, 2.96%; in experiment [5] it was -2.09%. Also, the Percent Effect in experiment [6] is 1.09%; in the experiment filed under Homo sapiens, 11.6%; in [7], -6.45%; in [8] it was -6.49%; in experiment [9], -17.8%.
As for `CCN(CC)C(=O)Nc1cc2c(cc1SC)OCCO2`, the Percent Effect in experiment [1] is -0.336%; in experiment [2] it was 8.11%; in experiment [3], -6.12%; in experiment [4], 9.01%; with Trypanosoma cruzi it was 3.71%; in [5], 27.5%. The Percent Effect is 3.47% in [6]; -7.38% in the experiment filed under Homo sapiens; 4.95% in experiment [7]; 8.54% in experiment [8]; -6.4% in experiment [9].
For `CNC(=O)CN1CCC(NC(=O)N(C)Cc2cc(C)on2)CC1`, the Percent Effect in experiment [1] was -1.81%; in experiment [2], 13%; in experiment [3] it was -1.11%; in [4] it was 13.1%; in the experiment on Trypanosoma cruzi, 9.7%; in [5], 0.632%. The Percent Effect in experiment [6] was 9.78%; in the experiment listed under Homo sapiens, -1.08%; in experiment [7] it was 8.57%; in experiment [8], 18.8%; in [9], -7.35%.
For the compound `c1ccc2sc(CN3CCOC(Cn4cncn4)C3)nc2c1` (stereo unspecified), the Percent Effect was -1.57% in [1]; -8.11% in [2]; -9.39% in experiment [3]; -1.81% in experiment [4]; -6.51% with Trypanosoma cruzi; 0.401% in experiment [5]. Besides, the Percent Effect is -4.68% in experiment [6]; 42.5% in the experiment filed under Homo sapiens; 1.48% in experiment [7]; -6.17% in experiment [8]; 4.42% in experiment [9].

The record behind these values is ChEMBL document CHEMBL3988442, “University of Dundee, Small-Polar-MMV Screening Library” (2021).
